VLA-4 allo ag: allosterically activates the human VLA-4 integrin; P13612; Jurkat cells, LDV-FITC binding, flow cytometry; activation, % at 10 µM (by protocol); 24,000 tested, under 10 active;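 active = fluorescent ligand binding to cells raised by more than 40% of the manganese-induced maximum; inconclusive = compound's own fluorescence above 85% of the ligand control signal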
Jurkat autofluor: counter-screen for VLA-4 integrin: compound autofluorescence in Jurkat cells. flow cytometry; stronger effect = higher value; 1 = vehicle-only cell background. fluorescence ratio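 (tested at 10 µM compound in the well)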. actives 0.61% (n = 24,000). AID 576;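 active = fluorescence ratio above 2.44, which is 1 plus 3 SD of all ratios; inconclusive = signal too bright to measure linearly, ratio around 10 or more; inactive = fluorescence ratio below 2.44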;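 also: green fluorescence of cells measured with 488 nm excitation and 530 nm emission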
FPRL1 binder: human FPRL1 ligand, with FPR counter-screen. inhibition, % (no concentration beside the values). AID 441. FPRL1-expressing cells, fluorescent ligand binding inhibition, flow cytometry. actives 0.3% (n = 24,000)
Target sequence (P25090 whole entry, looked up): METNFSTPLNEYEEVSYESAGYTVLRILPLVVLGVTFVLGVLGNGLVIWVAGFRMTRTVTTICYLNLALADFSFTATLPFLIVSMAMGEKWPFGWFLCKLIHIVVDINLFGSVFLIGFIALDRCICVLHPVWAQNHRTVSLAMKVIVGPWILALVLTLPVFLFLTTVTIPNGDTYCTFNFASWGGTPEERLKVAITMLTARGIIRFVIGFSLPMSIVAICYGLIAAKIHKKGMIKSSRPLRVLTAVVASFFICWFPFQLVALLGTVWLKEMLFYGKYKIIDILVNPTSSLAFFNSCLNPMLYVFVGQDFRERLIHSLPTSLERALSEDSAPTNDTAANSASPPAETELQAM
VLA-4 antagonist: blocks LDV-FITC ligand binding to Mn2+-activated human VLA-4 integrin; Jurkat cells, LDV-FITC binding with Mn2+, flow cytometry; 100% = Mn2+-driven binding gain fully reversed; actives 0.2% (n = 24,000); AID 529; P13612; inhibition, % at 10 µM (by protocol);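 active = inhibition above 50%; inconclusive = compound itself fluorescent, judged against control cell fluorescence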
FPR ligand: human FPR ligand, with FPRL1 counter-screen; P21462; FPR-expressing cells, fluorescent ligand binding, flow cytometry; inhibition, % (concentration not given with the values); actives 0.74% (n = 24,000)
Hits are given with their value; n = inactive; u = inconclusive; x = no result given. Hits are enriched below; roughly 1.8% of the tested compounds scored in any of these assays. Rule as the data show it, unless noted: active = inhibition above about 30%; inconclusive = no clear call, values can overlap the other calls; inactive = below that.

SMILES | VLA-4 allo ag | Jurkat autofluor | FPRL1 binder | VLA-4 antagonist | FPR ligand
O=C(c1oc(=O)c2ccccc2c1-c1ccccc1)N1CCN(C2CCCCC2)CC1 | n | n | n | n | n
C=CCn1c(NC(=O)c2ccccc2Cl)c(C#N)c2nc3ccccc3nc21 | x | x | n | x | n
O=C(Cn1cnc2c(cnn2-c2ccc(F)cc2)c1=O)OCc1ccccc1 | n | n | 54 | n | 40
O=C(O)CC1Oc2ccc(Cl)cc2NC1=O (configuration not stated) | n | n | 37 | n | n
O=C1CN(c2nc3ccccc3n3cnnc23)CC(=O)N1CCc1ccccc1 | n | n | n | n | n
O=C(O)c1ccc(CS(=O)(=O)c2cccc(C(F)(F)F)c2)o1 | n | n | n | n | n
O=C(Nc1ccc(-c2noc(-c3cccs3)n2)cc1)c1cccnc1 | u | n | n | u | n
Cc1ccc(C2CC(c3ccccc3Cl)n3nc(N)nc3N2)cc1 (configuration not stated) | n | n | n | n | n
COc1ccccc1Oc1c(C)oc2c(CN(C)C)c(O)ccc2c1=O | x | x | 30 | x | n
CC1CCCN(C(=O)Cn2c(-c3nonc3N)nc3ccccc32)C1 (configuration not stated) | u | 3 | n | u | n
CCOC(=O)Cc1cc(=O)n2[nH]c(C)c(C#N)c2n1 | x | x | n | x | n
CCOC(=O)N1CCN(C(=O)CN2C(=O)COc3ccc(C(C)(C)C)cc32)CC1 | n | n | n | n | n
CCCCn1c(NC(C)=O)c(C#N)c2nc3ccccc3nc21 | x | x | n | x | 66
O=C(Nc1cccc2c1CCCC2)C1CCCN(S(=O)(=O)c2cccc3nonc23)C1 (configuration not stated) | n | n | n | n | n
CCCOc1ccc(N)cc1N | u | 7.9 | n | u | n
CCOC(=O)c1ccc(NC(=O)N2CCN(Cc3cccc(F)c3)CC2)cc1 | n | n | n | n | n
COc1ccccc1OCC(=O)Nc1ccc(S(=O)(=O)Nc2nc(C)cc(C)n2)cc1 | n | n | n | n | n
CN(C)CCNC(=O)c1ccc(CS(=O)(=O)c2ccc(Br)cc2)o1 | n | n | n | n | n
COc1ccc(CNC(=O)c2ccc3c(c2)N(C)C(=O)CS3=O)cc1 (configuration not stated) | n | n | n | n | n
O=C(C1=C(O)C(=O)N(CCCN2CCOCC2)C1c1ccccn1)c1cccs1 (configuration not stated) | x | x | n | x | n
Cc1ccc(CCNC(=O)C2CCCN(c3nc4ccccc4o3)C2)cc1 (configuration not stated) | n | n | n | n | n
CCOC(=O)CC(Nc1nc(N2CCOCC2)nc(N2CCOCC2)n1)c1ccccc1Cl (configuration not stated) | n | n | n | n | n
CCOC(=O)c1c(NC(=O)C2C3CCC(O3)C2C(=O)O)sc(C)c1-c1ccc(C)cc1 (configuration not stated) | x | x | n | x | 46
CCn1c(N)c(C(=O)NCc2ccco2)sc1=S | n | n | n | n | n
O=C(Cc1c(C(=O)O)[nH]c2ccc(Cl)cc12)Nc1ccc2c(c1)OCCO2 | n | n | n | n | n
SMILES | VLA-4 allo ag | Jurkat autofluor | FPRL1 binder | VLA-4 antagonist | FPR ligand
CCOc1ccc(NC(=O)c2oc3ccccc3c2NC(=O)C(C)C)cc1 | u | 2.5 | n | u | n
CCOC(=O)CCCOC(=O)c1ccc(S(=O)(=O)N(C)C)cc1 | n | n | n | n | n
CCCCC[C@H](O)/C=C/[C@H]1C=CC(=O)[C@@H]1C/C=C\CCCC(=O)O | 42 | n | n | n | n
CC(=O)N1c2ccc(S(=O)(=O)CCC(=O)O)cc2CC1C (configuration not stated) | n | n | n | 61 | n
CC1CCN(c2nc(-c3ccccc3)c(C#N)c(=O)[nH]2)CC1 | n | n | n | n | 35
CCCS(=O)(=O)n1nc(-c2ccc(Br)cc2)cc1N | n | n | n | n | n
Cc1ccc(CCNC(=O)CN2C(=O)COc3ccccc32)cc1 | n | n | n | 62 | n
CCOC(=O)c1c(C)oc2c1c(C=NCc1ccccn1)c(O)c1ccccc12 | u | 2.9 | n | u | n
CCOC(=O)CSc1nc2ccccc2n2cnnc12 | u | 7.3 | n | u | u
CCOc1ccc(-c2cc3nc(C4CCN(C(=O)OC(C)(C)C)CC4)c(C(=O)O)cn3n2)cc1 | n | n | n | n | n
COc1ccc(-c2cn3cccnc3n2)cc1NC(=O)CC(C)C | n | n | 40 | n | n
CN1CC=C2C(C#N)=C(N)C(C#N)(C#N)C(c3cccc(Cl)c3Cl)C2C1 (configuration not stated) | u | 2.7 | n | u | n
CCCC(=O)Nc1ccc2oc(-c3cccnc3)nc2c1 | n | n | n | n | n
CCOC(=O)N1CCN(c2cc(NCCC(=O)O)c3c4c(onc24)-c2ccccc2C3=O)CC1 | u | 4.6 | 61 | u | 32
CSc1ccc(C2NC(=O)c3c(sc4c3CCN(C)C4)N2)cc1 (configuration not stated) | u | 4.7 | n | u | n
CN1CCc2c(sc3c2C(=O)NC(c2ccc(-c4cccc(Cl)c4)o2)N3)C1 (configuration not stated) | u | 9.9 | n | n | n
CCC(SC1=Nc2ccccc2C2=NC(CC(C)C)C(=O)N12)C(=O)Nc1ccc2c(c1)OCO2 (configuration not stated) | u | n | n | u | 58
CCc1c(C)nc2c(C#N)c(C)[nH]n2c1=O | x | x | n | x | 50
Cc1[nH]n2c(=O)cc(Cc3ccccc3)nc2c1C#N | n | n | n | n | n
Cc1nnc(NC(=O)c2ccc(S(=O)(=O)N3CCCCCC3)cc2)o1 | n | n | n | n | n
CCOc1ccccc1C1CC(c2ccc(Br)cc2)Nc2nc(N)nn21 (configuration not stated) | n | n | n | n | n
COC(=O)c1sc(N2C(=O)C(O)=C(C(=O)c3ccc(C)o3)C2c2ccc(F)cc2)nc1C (configuration not stated) | u | 3.8 | n | u | n
CN1CCc2c(sc3c2C(=O)NC(c2cccc(OC(=O)c4cccs4)c2)N3)C1 (configuration not stated) | u | 3.2 | n | u | n
CCn1c(=O)cc(SCC(=O)NCCCN2CCN(c3ccccc3F)CC2)c2ccccc21 | n | n | n | n | n
Cc1sc(NC(=O)C2CCCCC2C(=O)O)c(C(N)=O)c1-c1ccc(C(C)(C)C)cc1 (configuration not stated) | x | x | n | x | 49
COCCCN1C(=O)C(O)=C(C(=O)c2ccco2)C1c1ccccc1 (configuration not stated) | x | x | n | x | 43

From PubChem BioAssay
